Data taken from PubChem BioAssay (Tox21).
Active and inactive are the calls of the source. Unless noted, calls follow the shape of the dose curve; as a rule, active = well fitted curve in the direction sought with a large enough effect in the repeat runs; inconclusive = weak or mixed curves; inactive = no such curve, though single readings can be large; an effect the other way counts as inactive or inconclusive.

Columns and labels:
[1] = qHTS assay to identify small molecule antagonists of the glucocorticoid receptor (GR) signaling pathway - cell viability counter screen (AID 720693); also: nearly all actives have a fitted effect of over 55% in size
[2] = qHTS assay for identifying genotoxic compounds that show differential cytotoxicity against isogenic chicken DT40 cell lines with known DNA damage response pathways - wild type cell line (AID 743012); also: nearly all actives have a fitted effect of over 60% in size; also: potency is read from the fitted curve at half-maximal effect
In short: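 First, wild type DT40 cells were plated at 300 per well and equilibrated about 0.5 h at 37 C/5% CO2. Next, compounds in DMSO were added and exposure lasted 40 h. Finally, CellTiter-Glo was added for 30 min at room temperature and luminescence recorded.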

[3] = qHTS assay for identifying genotoxic compounds that show differential cytotoxicity against isogenic chicken DT40 cell lines with known DNA damage response pathways - Rev3 mutant cell line (AID 743014); also: nearly all actives have a fitted effect of over 55% in size; also: potency is read from the fitted curve at half-maximal effect
[4] = qHTS assay to identify small molecule antagonists of the androgen receptor (AR) signaling pathway - cell viability counter screen (AID 743033; also: nearly all actives have a fitted effect of over 45% in size; also: potency is read from the fitted curve at half-maximal effect)
[5] = qHTS assay to identify small molecule antagonists of the thyroid receptor (TR) signaling pathway - cell viability counter screen (AID 743064); also: nearly all actives have a fitted effect of over 50% in size; also: potency is read from the fitted curve at half-maximal effect
In short: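 GH3.TRE-Luc rat pituitary cells carrying a TRE-luciferase reporter were treated with compound plus 1 nM T3 (final) for 23.5 h at 37 °C. Viability was then read in the same wells by CellTiter-Fluor fluorescence after a further 30 min.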

[6] = qHTS assay to identify small molecule antagonists of the thyroid receptor (TR) signaling pathway (AID 743065); also: nearly all actives have a fitted effect of over 55% in size; also: potency is read from the fitted curve at half-maximal effect
In short: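 Antagonism measured as loss of luciferase signal in GH3 cells stably carrying a TRE-luciferase reporter, co-treated with compound and T3 (1 nM final) for 23.5 h at 37 C. Viability was read in the same well by CellTiter-Fluor.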

[7] = system: thyroid hormone receptor (rat, GH3 cells); experiment: qHTS assay to identify small molecule agonists of the thyroid receptor (TR) signaling pathway (AID 743066; calls by dose curve)
[8] = qHTS assay to identify small molecule antagonists of the estrogen receptor alpha (ER-alpha) signaling pathway - cell viability counter screen (AID 743074; calls by dose curve;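 also: HEK293 cells carrying ER-alpha-UAS-bla reporter stimulated with 17beta-estradiol; nearly all actives have a fitted effect of over 45% in size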)
[9] = target: Estrogen receptor (Homo sapiens) (UniProt P03372); experiment: qHTS assay to identify small molecule agonists of the estrogen receptor alpha (ER-alpha) signaling pathway (AID 743075; calls by dose curve)
[10] = target: Estrogen receptor (Homo sapiens) (UniProt P03372); experiment: qHTS assay to identify small molecule agonists of the estrogen receptor alpha (ER-alpha) signaling pathway using the BG1 cell line (AID 743079); also: nearly all actives have a fitted effect of over 20% in size; also: potency is read from the fitted curve at half-maximal effect
[11] = qHTS assay to identify small molecule antagonists of the estrogen receptor alpha (ER-alpha) signaling pathway using the BG1 cell line (AID 743080; calls by dose curve;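 also: BG1 cells stimulated with 17beta-estradiol alongside compound; nearly all actives have a fitted effect of over 25% in size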; also: potency is read from the fitted curve at half-maximal effect)
In short: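 Luminescence from a 4×ERE-luciferase reporter in BG1-Luc-4E2 cells served as read-out. Cells, pre-cultured 5 days in stripped-serum phenol-red-free medium, were exposed to compound with 17beta-estradiol co-stimulation for 21.5 h at 37 C.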

[12] = qHTS assay to identify small molecule antagonists of the estrogen receptor alpha (ER-alpha) signaling pathway using the BG1 cell line - cell viability counter screen (AID 743081);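 also: compound given together with 17beta-estradiol as the ER stimulus; nearly all actives have a fitted effect of over 45% in size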; also: potency is read from the fitted curve at half-maximal effect
Aromatase (Homo sapiens) = Aromatase (Homo sapiens) (UniProt P11511); experiment: qHTS assay to identify aromatase inhibitors (AID 743083); also: series mostly up to about 70 µM; nearly all actives have a fitted effect of over 55% in size
[13] = qHTS assay for identifying genotoxic compounds that show differential cytotoxicity against isogenic chicken DT40 cell lines with known DNA damage response pathways - Rad54/Ku70 mutant cell line (AID 743015); also: nearly all actives have a fitted effect of over 60% in size; also: potency is read from the fitted curve at half-maximal effect
[14] = qHTS assay to identify small molecule antagonists of the androgen receptor (AR) signaling pathway using the MDA cell line - cell viability counter screen (AID 743041; also: nearly all actives have a fitted effect of over 45% in size; also: potency is read from the fitted curve at half-maximal effect)
In short: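 R1881-driven MDA-kb2 AR-luc cells, 3,000/well, were dosed with library compounds for 16 h; cell health came from CellTiter-Fluor fluorescence in the reporter wells.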

[15] = target: Estrogen receptor (Homo sapiens) (UniProt P03372); experiment: qHTS assay to identify small molecule antagonists of the estrogen receptor alpha (ER-alpha) signaling pathway (AID 743069; active = well fitted curve in the direction sought with a large enough effect in the signal ratio in the repeat runs, not every such curve was filed as active; inconclusive = weak or mixed curves, or effect the other way; inactive = no such curve, though single readings can be large or run the other way; the % refers to the signal ratio; also: potency is read from the fitted curve at half-maximal effect)
In short: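 Compound effects are measured against 17beta-estradiol stimulation in HEK293 cells with a UAS-controlled beta-lactamase reporter for ER-alpha. Exposure lasts 18 hr at 37C; LiveBLAzer B/G FRET substrate follows for 2 hr at room temperature.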

[16] = target: Androgen receptor (Homo sapiens) (UniProt P10275); experiment: qHTS assay to identify small molecule agonists of the androgen receptor (AR) signaling pathway using the MDA cell line (AID 743040; also: nearly all actives have a fitted effect of over 20% in size)
In short: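 After a 5 h incubation at 37C and 0% CO2, MDA-kb2 reporter cells were dosed with compounds in DMSO and kept 16 h under the same conditions. Luciferase activity was then read as luminescence with ONE-Glo.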

[17] = target: Androgen receptor (Homo sapiens) (UniProt P10275); experiment: qHTS assay to identify small molecule antagonists of the androgen receptor (AR) signaling pathway using the MDA cell line (AID 743042; also: nearly all actives have a fitted effect of over 55% in size; also: potency is read from the fitted curve at half-maximal effect)
In short: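 Antagonist mode: compounds plus R1881 agonist added to MDA-kb2 AR-luc cells, incubated 16 h at 37C. Luciferase reporter luminescence quantified, with multiplexed CellTiter-Fluor readout for cell viability.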

[18] = target: Androgen receptor (Homo sapiens) (UniProt P10275); experiment: qHTS assay to identify small molecule agonists of the androgen receptor (AR) signaling pathway (AID 743036; active = well fitted activation curve with a large enough effect in the signal ratio in the repeat runs, with a control signal flat, not every such curve was filed as active; inconclusive = weak or mixed curves, or effect the other way; inactive = no such curve, though single readings can be large or run the other way; the % refers to the signal ratio)
In short: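 HEK293 cells stably carrying a UAS-driven beta-lactamase reporter (GeneBLAzer AR-UAS-bla-GripTite) were plated at 2,000 cells/well, rested 4 h at 37C, then exposed to compounds in DMSO for 16 h. LiveBLAzer B/G FRET substrate was added for 2 h at room temperature; fluorescence read.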

[19] = target: Androgen receptor (Homo sapiens) (UniProt P10275); experiment: qHTS assay to identify small molecule antagonists of the androgen receptor (AR) signaling pathway (AID 743035; active = well fitted inhibition curve with a large enough effect in the signal ratio in the repeat runs, not every such curve was filed as active; inconclusive = weak or mixed curves, or effect the other way; inactive = no such curve, though single readings can be large or run the other way; the % refers to the signal ratio; also: potency is read from the fitted curve at half-maximal effect)
In short: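 Beta-lactamase FRET read (2 h RT incubation with LiveBLAzer B/G) following 16 h of compound plus R1881 treatment of AR-UAS-bla HEK293 cells, which had been pre-incubated 4 h at 37C.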

Measured: Potency

Sequence of Androgen receptor (Homo sapiens) (P10275 whole entry, looked up): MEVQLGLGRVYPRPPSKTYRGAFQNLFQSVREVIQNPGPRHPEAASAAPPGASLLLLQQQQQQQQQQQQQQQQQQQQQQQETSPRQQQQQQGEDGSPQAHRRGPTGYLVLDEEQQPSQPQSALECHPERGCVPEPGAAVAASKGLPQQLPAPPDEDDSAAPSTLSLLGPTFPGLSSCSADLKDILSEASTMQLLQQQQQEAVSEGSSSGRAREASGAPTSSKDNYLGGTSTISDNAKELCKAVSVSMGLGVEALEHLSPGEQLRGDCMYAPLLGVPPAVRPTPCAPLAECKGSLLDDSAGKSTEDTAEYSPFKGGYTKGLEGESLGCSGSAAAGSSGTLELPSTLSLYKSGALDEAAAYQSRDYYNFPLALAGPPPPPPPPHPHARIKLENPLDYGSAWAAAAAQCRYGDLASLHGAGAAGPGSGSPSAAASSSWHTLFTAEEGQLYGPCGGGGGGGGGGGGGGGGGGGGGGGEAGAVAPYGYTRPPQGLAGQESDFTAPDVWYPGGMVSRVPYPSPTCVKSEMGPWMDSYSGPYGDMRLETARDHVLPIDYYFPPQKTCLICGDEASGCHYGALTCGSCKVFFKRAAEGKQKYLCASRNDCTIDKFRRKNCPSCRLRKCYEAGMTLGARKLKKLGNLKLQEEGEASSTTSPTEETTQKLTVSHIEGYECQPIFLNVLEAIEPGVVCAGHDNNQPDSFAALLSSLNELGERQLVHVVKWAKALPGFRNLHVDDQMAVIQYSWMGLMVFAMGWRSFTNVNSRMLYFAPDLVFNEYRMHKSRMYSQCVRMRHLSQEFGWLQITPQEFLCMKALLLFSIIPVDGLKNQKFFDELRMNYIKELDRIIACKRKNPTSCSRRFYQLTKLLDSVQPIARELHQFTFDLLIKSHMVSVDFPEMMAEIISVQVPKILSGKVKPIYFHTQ
Sequence of Estrogen receptor (Homo sapiens) (P03372 whole entry, looked up): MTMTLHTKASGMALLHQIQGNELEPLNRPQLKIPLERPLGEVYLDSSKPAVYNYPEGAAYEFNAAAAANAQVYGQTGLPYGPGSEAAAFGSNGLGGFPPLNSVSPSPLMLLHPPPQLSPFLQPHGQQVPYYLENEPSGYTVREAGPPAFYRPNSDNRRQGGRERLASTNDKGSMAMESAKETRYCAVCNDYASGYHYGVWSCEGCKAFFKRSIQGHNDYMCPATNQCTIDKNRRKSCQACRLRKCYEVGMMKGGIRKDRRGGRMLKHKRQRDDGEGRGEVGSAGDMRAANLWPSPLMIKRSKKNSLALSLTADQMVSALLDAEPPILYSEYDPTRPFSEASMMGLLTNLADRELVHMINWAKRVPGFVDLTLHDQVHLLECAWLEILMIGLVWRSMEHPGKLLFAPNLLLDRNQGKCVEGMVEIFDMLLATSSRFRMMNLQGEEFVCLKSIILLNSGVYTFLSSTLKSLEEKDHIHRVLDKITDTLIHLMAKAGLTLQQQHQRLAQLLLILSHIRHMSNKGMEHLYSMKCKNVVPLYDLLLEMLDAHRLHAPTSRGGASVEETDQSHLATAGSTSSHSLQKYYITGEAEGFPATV
Sequence of Aromatase (Homo sapiens) (P11511 whole entry, looked up): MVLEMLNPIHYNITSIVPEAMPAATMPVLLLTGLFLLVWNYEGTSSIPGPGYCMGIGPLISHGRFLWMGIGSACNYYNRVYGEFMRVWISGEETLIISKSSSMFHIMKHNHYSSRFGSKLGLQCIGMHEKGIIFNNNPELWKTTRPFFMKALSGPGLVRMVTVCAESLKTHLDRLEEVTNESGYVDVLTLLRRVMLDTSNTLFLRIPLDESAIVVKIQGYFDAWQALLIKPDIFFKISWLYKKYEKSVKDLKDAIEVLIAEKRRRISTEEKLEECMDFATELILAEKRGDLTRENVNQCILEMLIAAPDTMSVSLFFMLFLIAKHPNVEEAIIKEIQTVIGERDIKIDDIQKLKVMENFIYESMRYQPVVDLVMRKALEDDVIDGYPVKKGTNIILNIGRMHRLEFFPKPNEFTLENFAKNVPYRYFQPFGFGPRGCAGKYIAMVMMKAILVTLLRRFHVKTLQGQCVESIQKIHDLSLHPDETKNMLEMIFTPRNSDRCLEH

Clc1cccc(SC2CCNCC2)n1
not listed: [13] | [14] | [15] | [16] | [17] | [18] | [19]
inactive: all other assays above

CCOc1nc(F)cc2nc(S(=O)(=O)Nc3c(Cl)cccc3Cl)nn12
not listed: [2] | [16] | [17] | [18] | [19]
inactive: all other assays above

CC(C)N(CCC(C(N)=O)(c1ccccc1)c1ccccn1)C(C)C (centres undefined)
inactive: [1] | [2] | [13] | [4] | [5] | [6] | [7] | [8] | [12] | Aromatase (Homo sapiens)

CO[C@@H]1[C@H](OC(=O)NC(=O)CCl)CC[C@]2(CO2)[C@H]1[C@@]1(C)O[C@@H]1CC=C(C)C
active: [2] 0.0006 µM
not listed: [3] | [5] | [6] | [9] | [13] | [15] | [18] | [19]
inactive: all other assays above

CCOP(=S)(OCC)Oc1nc(Cl)c(Cl)cc1Cl
not listed: [2] | [6] | [19]
inactive: all other assays above

CCCCCCCCCCOC(=O)c1ccccc1C(=O)OCCCCCCCCCC
not listed: [2] | [6] | [7] | [14] | [15] | [17] | [19]
inactive: all other assays above

O=C(NCc1cccnc1)Nc1ccc([N+](=O)[O-])cc1
active: [6] 68.6 µM
not listed: [5] | [13] | [16] | [17] | [18] | [19]
inactive: all other assays above

N#CCc1ccccc1
not listed: [2] | [16] | [17] | [18] | [19]
inactive: all other assays above

O=[Se]=O
inactive: [1] | [4] | [5] | [7] | [9] | Aromatase (Homo sapiens)
active: [3] 0.341 µM | [13] 0.242 µM | [14] 19.2 µM | [6] 21.5 µM | [15] 6.12 µM [inconclusive] | [12] 19.2 µM

CCOP(=S)(Oc1ccc([N+](=O)[O-])cc1)c1ccccc1 (centres undefined)
active: [10] 27.3 µM
not listed: [3] | [5] | [13] | [16] | [17] | [18] | [19]
inactive: all other assays above

c1ccoc1
not listed: [3] | [10] | [14] | [15] | [16] | [17] | [18] | [19]
inactive: all other assays above

O=C1C(Cl)C(CCl)CN1c1cccc(C(F)(F)F)c1 (centres undefined)
active: [19] 24.5 µM
not listed: [2] | [9] | [10] | [11] | [15]
inactive: all other assays above

CC(C)=CCOc1c2occc2cc2ccc(=O)oc12
active: [2] 26.6 µM
not listed: [3] | [12] | [13]
inactive: all other assays above

Cc1ccc(-c2c(Cl)nc(C#N)n2S(=O)(=O)N(C)C)cc1
active: [3] 61.1 µM | [13] 61.1 µM | [4] 43.6 µM | [17] 54.4 µM | [5] 54.4 µM | [11] 54.4 µM
inactive: [1] | [16] | [12]

O=C=Nc1ccc(Cl)cc1
active: [3] 54.5 µM | [13] 27.3 µM | [15] 3.47 µM [inhibitor]
not listed: [2] | [10] | [11] | [16] | [17] | [18] | [19]
inactive: all other assays above

Nc1ccc(N=Nc2ccc(-c3ccc(N=Nc4c(S(=O)(=O)O)cc5cc(S(=O)(=O)O)c(N=Nc6ccccc6)c(O)c5c4N)cc3)cc2)c(N)c1
inactive: [1] | [2] | [13] | [4] | [14] | [7] | [9] | [10] | [11] | [12]

CC1(C)[C@H](C=C(Cl)Cl)[C@@H]1C(=O)O[C@@H](C#N)c1cccc(Oc2ccccc2)c1
not listed: [10] | [13] | [16] | [17] | [18] | [19]
inactive: all other assays above
